OTUD3 block: inhibitors of human OTUD3 deubiquitinase; inhibition, % at 25 µM; Q5T2D3; actives 0.7% (n = 47,000); purified OTUD3, Ub-rhodamine fluorescence, 2 h
Target sequence (Q5T2D3 whole entry, looked up): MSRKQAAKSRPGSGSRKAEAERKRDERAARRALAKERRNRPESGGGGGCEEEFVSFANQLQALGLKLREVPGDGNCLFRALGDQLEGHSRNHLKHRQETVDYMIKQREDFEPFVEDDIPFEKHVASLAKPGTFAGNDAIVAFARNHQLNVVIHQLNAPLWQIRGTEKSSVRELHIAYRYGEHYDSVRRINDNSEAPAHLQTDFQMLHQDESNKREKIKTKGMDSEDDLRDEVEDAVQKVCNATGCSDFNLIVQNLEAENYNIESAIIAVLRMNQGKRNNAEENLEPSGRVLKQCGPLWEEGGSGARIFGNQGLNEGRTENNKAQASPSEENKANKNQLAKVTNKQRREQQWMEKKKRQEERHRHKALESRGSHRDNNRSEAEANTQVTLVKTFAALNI
USP28 block: human USP28 deubiquitinase inhibition. purified USP28, Ub-rhodamine cleavage fluorescence, 30 min. actives 3% (n = 47,000). inhibition, % at 25 µM
* = called active by the depositor; . = no result given. Compounds with a hit are over-represented: about 3.3% of the library has one in this group of screens. No stated cut-off is given here; in the data, active means inhibition above about 30%; inactive means the rest.

SMILES	OTUD3 block	USP28 block
O=c1oc2ccccc2cc1-c1nc(-c2ccc(Oc3ccccc3)cc2)cs1	-29	36*
Nc1c(C(=O)NCc2ccc3c(c2)OCO3)nnn1Cc1ccc(Br)cc1F	22	40*
COc1cccc2cc(C(=O)NCc3cnn4ccccc34)oc12	-17	-19
O=C(Cc1ccccc1)c1c[nH]c(C(=O)NCc2ccncc2)c1	0	.
Cc1cc(C)c(C)c(Oc2coc3cc(O)ccc3c2=O)c1	6	34*
CCOc1ccc(CC(=O)Nc2ccc(-c3cn4cccnc4n3)cc2)cc1	-6	44*
COC1=CC(=O)c2c(O)c3c(c(C)c2C1=O)C[C@@]1(O)[C@H](O[C@H]2CC[C@H](O[C@H]4C[C@@](C)(O)[C@H](OC(=O)c5c(C)ccc(C)c5O)[C@H](C)O4)[C@@H](C)O2)C(=O)C(C(C)=O)=C(O)[C@@]1(O)C3=O	53*	63*
COc1cccc(NC(=O)CCc2c(C)nc3c(c2C)c(=O)n(C)c(=O)n3C)c1	5	37*
Cc1cnc(NC(=O)C2Cc3ccccc3CN2C(=O)c2ccccc2)s1 (configuration not stated)	-26	-14
O=S(=O)(c1ccc(S(=O)(=O)N2CCCCC2c2cccnc2)cc1)N1CCOCC1 (configuration not stated)	-2	-5
O=C(NCc1ccccc1Cl)c1cc(S(=O)(=O)N2CCC3(CC2)OCCO3)ccc1F	-2	16
Cc1cccc(C)c1NC(=O)c1cccc(COc2ccc3c(c2)CCC3)c1	10	31*
CCCCCCCCCCCCCCCc1cc(O)cc(O)c1C(=O)O	36*	53*
CC(C)CCn1c(=O)c2ccccc2n2c(CCC(=O)NCc3ccccc3Cl)nnc12	0	-5
CCOc1ccc2nc(NC(=O)C3(c4cccc(F)c4)CCCC3)sc2c1	-6	-3
CN1[C@@H](CCC(=O)N2CCN(c3ccccn3)CC2)CNC(=O)[C@@H]2[C@H]1CCN2C1CCCCC1	1	25
O=C(Cn1c(=O)n(CC2CCC(C(=O)NC3CCCC3)CC2)c(=O)c2ccccc21)NCc1ccco1 (configuration not stated)	58*	50*
N#Cc1cccc(NC(=O)N2CCC(c3nc4c(nnn4Cc4ccc(F)cc4)c(=O)[nH]3)CC2)c1	9	19
O=C(Cn1c(=O)n(CC(=O)NC2CCCC2)c(=O)c2ccccc21)Nc1ccc(F)cc1	41*	42*
O=C1C/C(=C\c2cccc([N+](=O)[O-])c2)Cc2ccccc21	5	30
COc1ccc(CCC(=O)Nc2ncc(C)s2)cc1OC	12	54*
O=C(CCc1ccc(S(=O)(=O)N2CCOCC2)cc1)NC1CCCc2ccccc21 (configuration not stated)	-21	-25
O=C1CCCC[C@@H]2[C@@H](N1)[C@H](c1cccc(F)c1)CN2C(=O)c1cc(C2CC2)[nH]n1	-3	-10
O=C(CSc1nc2ccccc2[nH]1)Nc1cccc2c1OCCO2	13	41*
N#Cc1c(N)nc2c(c1-c1ccccc1)CCc1ccccc1-2	-10	16
SMILES	OTUD3 block	USP28 block
COC(=O)c1ccc2c(=O)n(CCCCCC(=O)NCCc3ccc(S(N)(=O)=O)cc3)c(=O)[nH]c2c1	21	86*
Cc1ccc2c(n1)N(C)C(c1ccc(NC(=O)C3CC3)cc1)NC2=O (configuration not stated)	8	-2
COc1cccc(C(=O)Nc2cc(-c3cccnc3)no2)c1	-5	-2
O=C(CSc1nc2ccccc2n1S(=O)(=O)c1ccc(Br)cc1)Nc1ccc([N+](=O)[O-])cc1Cl	15	54*
Clc1ccccc1-c1cc2nc(NCCc3ccncc3)ccn2n1	-23	-17
c1ccc(CNc2cc(-c3ccccc3)nc(-c3ccncc3)n2)cc1	-76	-66
CCc1nc2c(NC(=O)NCc3ccc(OC)cc3)cccn2n1	5	8
CCCC[C@@H](C)/C=C(C)/C=C(\C)C(=O)NC1=C[C@](O)(/C=C/C=C/C=C/C(=O)NC2=C(O)CCC2=O)[C@@H]2O[C@@H]2C1=O	69*	73*
COc1ccc(C(=O)Nc2cnc(N3CCCCCC3)nc2)cc1	0	44*
CC(=O)Nc1ccc(S(=O)(=O)N2CCC(C(=O)Nc3ccc4cc[nH]c4c3)CC2)cc1	2	21
COC(=O)c1cc(S(=O)(=O)NCCc2ccc(OC)c(OC)c2)cn1C	11	8
COc1ccccc1N1CCN(C(=O)/C=C/c2ccc(OCc3ccc(Cl)cc3Cl)cc2)CC1	4	5
CC(=O)NC(Cc1ccccc1)C(=O)NC1CCN(C(=O)C2CC2)CC1 (configuration not stated)	12	8
Cc1noc(C)c1COc1cccc(C(=O)Nc2cccc(S(=O)(=O)N(C)c3ccccc3)c2)c1	0	18
Cc1cccc(OCCCSc2nc3ccc(C)cc3[nH]2)c1	15	28
Cc1cc(C)c(C(=O)Nc2sc(C(C)C)cc2C(=O)N2CCOCC2)c(C)c1	5	9
Cc1cc(N(C)C)n2nc(-c3ccccc3)c(C)c2n1	-15	-2
COc1cc(N)c(Cl)cc1C(=O)OCC(=O)Nc1ccc2c(c1)OCCO2	-10	37*
O=C(c1cc(-c2cccnc2)nc2ccccc12)N1CCSCC1	-1	-9
CC(C)c1nc2sc3c(NCc4ccccn4)ncnc3c2c2c1CCC2	0	24
Cc1ccc(-c2nc(-c3ccc(=O)[nH]c3)no2)cc1F	-19	-30
COc1ccc(Cl)cc1NC(=O)Cn1c(=O)n(CCCCC(=O)NCCc2ccccc2)c(=O)c2ccccc21	14	1
CC(=O)Nc1cccc(NS(=O)(=O)c2cccc(Cl)c2)c1	6	7
O=C(Nc1ccc2c(c1)OCCO2)C1CN(C(=O)c2ccc3c(c2)OCO3)C1	7	43*
Cc1cc(C(=O)NCC2CCCO2)c2cccc(C)c2n1 (configuration not stated)	-10	-7
SMILES	OTUD3 block	USP28 block
O=c1c(-c2ccc(O)cc2)coc2cc(O)cc(O)c12	-10	-7
O=C(Cn1c(=O)[nH]c2c(-c3ccccc3)c[nH]c2c1=O)NCc1ccc(Cl)cc1	-7	-9
COc1cccc(C(=O)NCCSc2ccc(Cl)cc2)c1	20	44*
COc1cccc(N(C(=O)CC(C)c2ccccc2)c2nc3ccccc3s2)c1 (configuration not stated)	-2	3
O=C(c1cccc(Br)c1)N(C(=O)c1cccc(Br)c1)c1ncccn1	6	2
Cc1nn(-c2ccc(Cl)cc2)c2[nH]c(=O)c(CNCCc3ccccc3)cc12	-9	4
O=c1c2cc([N+](=O)[O-])ccc2nc(CN2CCN(CCO)CC2)n1-c1ccccc1F	7	-4
CC1C(=O)N(Cc2ccc(C#N)cc2)c2ccccc2N1C(=O)c1ccc(F)cc1 (configuration not stated)	8	12
Cc1cc(C)c2sc(N(CCCn3ccnc3)C(=O)Cc3ccccc3)nc2c1	35*	40*
COc1cc(NC(=O)Cn2nc(C(C)C)c(-c3cc(C)no3)cc2=O)cc(OC)c1	12	38*
O=C(NCCC(=O)N1CCC2(CC1)NCCc1[nH]cnc12)c1ccc(F)cc1	4	-9
CCCc1nc2sc3c(SCCc4ccccc4)ncnc3c2c2c1COC(C)(C)C2	0	-11
Cc1ccc(NC(=O)c2cc(CN3CCOCC3)on2)cc1C	6	11
Cc1ccc2cc(CN(C)C(=O)c3ccc([N+](=O)[O-])cc3)c(=O)[nH]c2c1	4	4
